Among the data in PubChem BioAssay (EPA / NIEHS) are outcome and AC50 values, retold here.

One may read the AC50 as the concentration giving half of the maximal activity seen.

Records with an inconclusive call do not appear. Active and inactive are the calls of the source. How the source made its calls, unless noted: active means hit-call score of the fitted dose curve at least 0.9, where 1 is the maximum; inactive means score below 0.9.

Test [1] is described as follows: CCTE_Harrill_HTTr_Viability_MCF7: CCTE's 6-hour Cell Viability Assessment for the High-Throughput Transcriptomics (HTTr) Platform, in MCF-7 cells cultured in DMEM + 10% fetal bovine serum, Harrill Lab (AID 2284010). The essentials:
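Propidium iodide exclusion, imaged by high-content analysis, gauged viability after a six-hour exposure across eight concentrations. Cells were MCF-7 grown in DMEM with 10% fetal bovine serum; fits run in both directions against DMSO.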

The nature of test [2]: CCTE_Shafer_MEA_dev_firing_rate_mean: CCTE's Neural Network Formation Assay for Mean Firing Rate, Shafer Lab (AID 2284031).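 On AC50: curve fitted for loss of firing so AC50 reflects decreased mean firing rate.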 The essentials:
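Spike frequency (spikes/recording length, averaged over active electrodes) was recorded on days 5, 7, 9 and 12 and collapsed to AUC; rat cortical cultures received compound continuously over 12 days of network development.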

The nature of test [3]: CCTE_Shafer_MEA_dev_per_burst_spike_percent: CCTE's Neural Network Formation Assay for Percent of Spikes in a Burst, Shafer Lab (AID 2284032).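 On AC50: fitted as a decrease in burst spike percentage below DMSO baseline.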 The essentials:
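Value is trapezoidal AUC over recordings on days 5, 7, 9 and 12 of the well-mean fraction of spikes falling in single-electrode bursts; rat cortical cultures exposed continuously from plating, treatment renewed DIV 5 and 9, fitted downward against DMSO.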

Test [4] is described as follows: CCTE_Shafer_MEA_dev_active_electrodes_number: CCTE's Neural Network Formation Assay for Number of Active Electrodes, Shafer Lab (AID 2284040; active means hit-call score of the fitted dose curve at least 0.9, where 1 is the maximum;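 on AC50: potency for loss of active electrodes versus DMSO so lower counts are hits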). The essentials: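 Counts electrodes per well firing at least 5 spikes/min, recorded on days 5, 7, 9 and 12 in rat cortical cultures dosed continuously from plating (treatment refreshed DIV 5, 9). Value is the area under the curve over recordings, fitted downward relative to DMSO.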

Test [5] is described as follows: CCTE_Shafer_MEA_dev_burst_rate: CCTE's Neural Network Formation Assay for Burst Rate, Shafer Lab (AID 2284042).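 On AC50: potency for loss of burst rate below DMSO control.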 The essentials: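 Primary rat cortical neurons on PEI-coated 48-well MEA plates (laminin added with cells at plating) (16 electrodes/well), exposed from plating to day 12, dosing renewed at DIV 5 and 9. Burst rate averaged over active electrodes, recorded DIV 5, 7, 9, 12, summarized as AUC; loss versus DMSO.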

The nature of test [6]: CCTE_Shafer_MEA_dev_bursting_electrodes_number: CCTE's Neural Network Formation Assay for Number of Bursting Electrodes, Shafer Lab (AID 2284043; active means hit-call score of the fitted dose curve at least 0.9, where 1 is the maximum;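 on AC50: potency is for loss of bursting electrodes relative to DMSO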). The essentials:
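Counted: electrodes with burst rate ≥1 per 2 min in each well. Cells: primary rat cortex, 1.5 x 10^5/well, on 16-electrode MEA wells. Exposure: DIV 0–12, compound renewed DIV 5 and 9. Recording days 5, 7, 9, 12; AUC vs DMSO baseline.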

The nature of test [7]: CCTE_Shafer_MEA_dev_per_burst_interspike_interval: CCTE's Neural Network Formation Assay for Burst Interspike Interval, Shafer Lab (AID 2284044).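 On AC50: potency for a decrease of within-burst interspike interval below DMSO level.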 The essentials:
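Rat cortical primary cultures, 16 electrodes/well; compound from plating, renewed with full media change DIV 5 and 9. Spikes via adaptive detector; per-burst ISI well-mean over active bursting electrodes; AUC of DIV 5/7/9/12 recordings; loss-direction fit vs DMSO.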

Test [8] can be described thus: CCTE_Shafer_MEA_dev_burst_duration_mean: CCTE's Neural Network Formation Assay for Mean Burst Duration, Shafer Lab (AID 2284045).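 On AC50: curve fitted for loss meaning shorter burst duration than DMSO.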 The essentials:
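Network-formation assay in primary rat cortical neurons; treatment spans twelve days of development. Mean burst duration per well is integrated by trapezoidal AUC and fitted in the loss-of-signal direction against DMSO baseline.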

Test [9] is described as follows: CCTE_Shafer_MEA_dev_interburst_interval_mean: CCTE's Neural Network Formation Assay for Mean Interburst Interval, Shafer Lab (AID 2284046).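 Further: well-mean interburst interval of bursting electrodes as AUC over four recording days; curve fitted for decrease in interburst interval relative to DMSO.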 The essentials: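 Recordings on days 5, 7, 9 and 12 give well-mean interburst interval across actively bursting electrodes, summarized as area under the curve. Cultures: rat cortical neurons, continuous exposure from day 0, compound renewed at feeds; decrease analyzed versus DMSO.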

Test [10] can be described thus: CCTE_Shafer_MEA_dev_inter_network_spike_interval_mean: CCTE's Neural Network Formation Assay for Mean Inter-network Spike Interval, Shafer Lab (AID 2284047).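 On AC50: potency for a decrease in mean inter-network spike interval below DMSO.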 The essentials:
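Primary rat cortical neurons on 16-electrode MEA wells, exposed from plating day 0 through DIV 12, compound renewed at DIV 5 and 9 media changes. Mean interval between network-spike peaks recorded DIV 5, 7, 9, 12; collapsed as trapezoidal AUC, fitted downward versus DMSO.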

The nature of test [11]: CCTE_Shafer_MEA_dev_network_spike_number: CCTE's Neural Network Formation Assay for Number of Network Spikes, Shafer Lab (AID 2284048).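 Further: synchronized bursts across electrodes counted on days 5 7 9 12 and integrated as AUC.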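 On AC50: fit as a loss of signal meaning fewer network spikes than DMSO.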 The essentials:
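Extracellular recordings from 16-electrode wells track network formation in rat cortical cultures under continuous treatment from plating. The endpoint is network spike number, expressed as AUC across DIV 5–12 relative to DMSO vehicle.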

Test [12] in a line: CCTE_Shafer_MEA_dev_network_spike_peak: CCTE's Neural Network Formation Assay for Mean Number of Electrodes in Network Spike, Shafer Lab (AID 2284049).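 On AC50: fitted for loss of signal meaning fewer electrodes in network spikes than DMSO.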 The essentials: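 Continuous 12-day exposure of rat cortical cultures, starting at plating, on MEA plates. Endpoint: electrodes participating in network-spike peaks, AUC across DIV 5–12, DMSO as negative control.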
Test [13] can be described thus: CCTE_Shafer_MEA_dev_spike_duration_mean: CCTE's Neural Network Formation Assay for Mean Spike Duration, Shafer Lab (AID 2284051).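 On AC50: potency for a decrease in mean network spike duration versus DMSO.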 The essentials: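 Primary rat cortical neurons on 16-electrode MEA wells (PEI-coated, laminin in plating drop), exposed from plating through DIV 12 with compound renewed at DIV 5 and 9. Mean network-spike duration recorded DIV 5, 7, 9, 12; trapezoidal AUC across days, DMSO baseline.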

Test [14] is described as follows: CCTE_Shafer_MEA_dev_network_spike_duration_std: CCTE's Neural Network Formation Assay for Standard Deviation of Network Spike Duration, Shafer Lab (AID 2284052).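 Further: area under curve of spike duration SD across recording days 5 to 12; hits are decreases in network spike duration SD versus DMSO vehicle.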 The essentials: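 Primary rat cortical neurons on PEI-coated 16-electrode MEA wells, exposed from plating day 0 through day 12 with compound renewed at DIV 5 and 9. Network spike duration SD recorded on days 5, 7, 9, 12, collapsed as trapezoidal AUC; loss-of-signal fit versus DMSO.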

The nature of test [15]: CCTE_Shafer_MEA_dev_per_network_spike_spike_number_mean: CCTE's Neural Network Formation Assay for Mean Number of Spikes in a Network Spike, Shafer Lab (AID 2284053). The essentials:
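Primary rat cortical neurons on 48-well, 16-electrode MEA plates were exposed from plating to DIV 12, with dosing renewed on DIV 5 and 9. Spikes per network spike (0.05 s peak window) were recorded on DIV 5, 7, 9 and 12 and collapsed as trapezoidal AUC versus DMSO.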

A short description of test [16]: CCTE_Shafer_MEA_dev_per_network_spike_spike_percent: CCTE's Neural Network Formation Assay for Percent of Spikes in a Network Spike, Shafer Lab (AID 2284054). The essentials: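 Developing networks of rat cortical neurons are dosed at day 0 and recorded extracellularly four times up to day 12. The endpoint is the area under the curve of percent spikes in network spikes, fitted in the negative direction relative to DMSO.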

Test [17] is described as follows: CCTE_Shafer_MEA_dev_LDH: CCTE's Lactate Dehydrogenase Assay for Cytotoxicity in the Neural Network Formation Assay, Shafer Lab (AID 2284068; active means hit-call score of the fitted dose curve at least 0.9, where 1 is the maximum;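 further: exposure for twelve days from plating with re-dosing on DIV 5 and 9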). The essentials:
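Primary rat cortical neurons were plated on PEI/laminin MEA plates and exposed from day 0 for twelve days, with compound renewed at DIV 5 and 9. Cytotoxicity was determined by spectrophotometric LDH assay relative to DMSO.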

The nature of test [18]: CCTE_Shafer_MEA_dev_mutual_information_norm: CCTE's Neural Network Formation Assay for Mutual Information Normalization, Shafer Lab (AID 2284091).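 On AC50: mutual information between electrodes summarised as area under curve across four recording days; potency is for a decrease in mutual information relative to DMSO.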 The essentials: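 Exposure of primary rat cortical neurons began at plating and ran to DIV 12, with full media and treatment renewal after DIV 5 and 9 recordings. Mutual information AUC (DIV 5–12) was analysed for loss versus DMSO.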

The nature of test [19]: CCTE_Shafer_MEA_dev_correlation_coefficient_mean: CCTE's Neural Network Formation Assay for Mean Correlation Coefficient, Shafer Lab (AID 2284093).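 On AC50: well mean pairwise spike train correlation integrated as AUC over recording days 5 to 12; potency fitted for loss of correlation relative to DMSO vehicle wells.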 The essentials:
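Spontaneous activity recorded on days 5, 7, 9 and 12 post-plating; pairwise spike correlations are averaged across active electrodes and collapsed to an area-under-curve. Rat cortical cultures are dosed from plating through 12 days, with compound renewed at media changes.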

Consider `COc1ccc2c3c1O[C@H]1[C@@H](O)C=C[C@H]4[C@@H](C2)N(C)CC[C@@]341`, for which the outcome in [1] was inactive.
On to `C[n+]1ccc(-c2cc[n+](C)cc2)cc1`, for which the AC50 in [2] is 2290 nM (active); in [3] it was 1710 nM (active); in test [4], 1250 nM (active); in [5] it was 2290 nM (active); in [6] it was 1180 nM (active); in [7] it was 2330 nM (active). Moreover, the AC50 in test [8] was 2290 nM (active); in test [9], 1160 nM (active); in test [10], 760 nM (active); in test [11], 2310 nM (active); in [12] it was 1380 nM (active); in test [13] it was 1150 nM (active). The AC50 in test [14] is 1420 nM (active); in test [15] it was 1440 nM (active); in test [16], 1810 nM (active); in [17] it was 1710 nM (active); in test [18], 2290 nM (active); in test [19] it was 1630 nM (active).
With `CCCCC(CC)COC(=O)c1cc(Br)c(Br)c(Br)c1Br` (centres undefined), the result in test [1], in [2], in [5], in test [7], in test [8] and in [10] was inactive. For the same compound, the outcome in test [11], in test [14] and in test [18] was inactive. In addition, the concentration at half-maximal activity (AC50) in test [3] was 18800 nM (active); in [4], 18700 nM (active); in test [6] it was 18800 nM (active); in test [9] it was 16800 nM (active); in test [12], 18900 nM (active); in [13] it was 17700 nM (active). For the same compound, the AC50 in test [15] was 18800 nM (active); in test [16], 18900 nM (active); in test [17] it was 15900 nM (active); in test [19], 18800 nM (active).
Take `O=c1[nH]c2c(c(=O)n1C1CCCCC1)CCC2`: the result in [1] was inactive.
As for `Clc1c(Cl)c(Cl)c2c(c1Cl)Oc1c(Cl)c(Cl)c(Cl)c(Cl)c1O2`, in [1], the result was inactive.
`O=S1OC[C@@H]2[C@H](CO1)[C@]1(Cl)C(Cl)=C(Cl)[C@]2(Cl)C1(Cl)Cl` (some centres undefined): the result in test [1] was inactive.
The same measure, in the same setting: as for `COP(=S)(OC)SCC(=O)N(C)C=O`, the entry is “inactive”.
Regarding `ClC1=C(Cl)[C@]2(Cl)[C@H]3[C@H]([C@H](Cl)C(Cl)[C@@H]3Cl)[C@@]1(Cl)C2(Cl)Cl` (some centres undefined), the result in test [1] was inactive.
`Cc1ccc2cc3c(ccc4ccccc43)c3c2c1CC3`: the outcome in test [1] was inactive.
Regarding `[Cl-].[Cl-].[Cl-].[Pr+3]`, the result in test [1] was inactive.
As to `CP(=O)(O)CC[C@H](N)C(=O)O`, the result in test [2], in test [3], in test [4], in test [5], in [6] and in test [7] was inactive. The outcome in [8], in test [9], in [10], in [11], in test [12] and in [13] was inactive. Further, the call in [14], in test [15], in test [16], in test [17], in test [18] and in test [19] was inactive.
As to `O=C(O)CCCOC(=O)c1ccccc1C(=O)O`, in test [1], the result was inactive.
For the compound `CP(=O)(O)CCC(N)C(=O)O` (centres undefined), the compound was classed as inactive in [2], in test [3], in test [4], in [5], in test [7] and in test [8]. For the same compound, the call in [9], in test [10], in test [11], in test [12], in [13] and in test [14] was inactive. The compound was called inactive in [15], in [16], in [17], in test [18] and in test [19].
Take `CC(=O)[O-].[Tl+]`: the compound was called inactive in [2], in [3], in [4], in [5], in test [6] and in test [7]. Moreover, the compound was classed as inactive in [8], in test [9], in test [10], in test [11], in test [12] and in test [13]. In addition, the compound was called inactive in [15], in test [16], in test [17], in [18] and in [19]. The AC50 in test [14] is 12100 nM (active).
Turning to `C#CCN(C)[C@H](C)Cc1ccccc1`, the compound was called inactive in test [2], in test [3], in test [4], in [5], in [7] and in test [8]. Further, the result in test [9], in test [10], in test [11], in test [12], in test [13] and in [14] was inactive. The compound was classed as inactive in [15], in test [16], in test [17], in [18] and in [19].
For the compound `CCOP(=O)(Oc1cnc(C(C)(C)C)nc1)OC(C)C` (centres undefined), the result in test [2], in [3], in test [5], in test [6], in [7] and in test [8] was inactive. Also, the result in test [9], in test [10], in test [11], in test [12], in test [13] and in [14] was inactive. Moreover, the compound was called inactive in test [15], in test [16], in test [18] and in test [19]. In addition, the half-maximal activity concentration (AC50) was 29200 nM (active) in test [4] and 11400 nM (active) in [17].
